Read-out in assay [1]: Tumor necrosis factor receptor superfamily member 6 (Homo sapiens) (UniProt P25445)
In words: LTEA_HepaRG_FAS: Life Technologies and Expression Analysis (LTEA) Assay for Fas cell surface death receptor (FAS) using HepaRG (AID 2283447). As to conditions: mRNA level, 48 h; actives raise or lower the signal. The gist of the method: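 Differentiated human HepaRG cells, pre-cultured 48 h, were exposed in duplicate for 48 h to 8-point half-log concentrations (top 100 uM, 0.5% DMSO) in serum-free induction medium; FAS mRNA measured by qRT-PCR, normalized to ACTB/GAPDH/POLR2A, bidirectional fit versus DMSO.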

Read-out in assay [2]: Fatty acid synthase (Homo sapiens) (UniProt P49327)
Description: LTEA_HepaRG_FASN: Life Technologies and Expression Analysis (LTEA) Assay for Fatty Acid Synthase (FASN) using HepaRG (AID 2283448). As to conditions: mRNA level, 48 h; actives raise or lower the signal. A digest of the protocol: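 FASN expression changes, up or down relative to 0.5% DMSO, were measured by qRT-PCR in human HepaRG cells after 48 h treatment with chemicals at eight concentrations (half-log steps from 100 uM).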

Read-out in assay [3]: Cyclin D2 (CCND2), CCND2 (gene 894)
Description: LTEA_HepaRG_CCND2: Life Technologies and Expression Analysis (LTEA) Assay for Cyclin D2 (CCND2) using HepaRG (AID 2283449).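 Further: CCND2 transcript measured by TaqMan qRT-PCR and normalised to three housekeeping genes.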 To be noted: mRNA level, 48 h; actives raise or lower the signal. A digest of the protocol: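 Differentiated human HepaRG cells were exposed for 48 h in serum-free induction medium to eight half-log concentrations topping at 100 uM (0.5% DMSO vehicle). CCND2 mRNA was quantified by TaqMan qRT-PCR, normalised to ACTB, GAPDH and POLR2A, and fitted bidirectionally against DMSO.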

Read-out in assay [4]: Cyclin Dependent Kinase Inhibitor 1A (CDKN1A), CDKN1A (gene 1026)
In words: LTEA_HepaRG_CDKN1A: Life Technologies and Expression Analysis (LTEA) Assay for Cyclin Dependent Kinase Inhibitor 1A (CDKN1A) using HepaRG (AID 2283450). To be noted: mRNA level, 48 h; actives raise or lower the signal. The gist of the method:
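Read-out is CDKN1A mRNA by TaqMan qRT-PCR, normalized to three housekeeping genes and fitted in both directions against the DMSO baseline. Human HepaRG cells were treated 48 h with test chemicals up to 100 uM in half-log steps, 0.5% DMSO.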

Read-out in assay [5]: Cyclin D1 (CCND1), CCND1 (gene 595)
Description: LTEA_HepaRG_CCND1: Life Technologies and Expression Analysis (LTEA) Assay for Cyclin D1 (CCND1) using HepaRG (AID 2283451). To be noted: mRNA level, 48 h; actives raise or lower the signal. The gist of the method: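 HepaRG plated 48 h, medium switched to serum-free induction medium, chemicals added in duplicate (top 100 uM, half-log steps, 0.5% DMSO) for 48 h, cells lysed, RNA measured by TaqMan qRT-PCR.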

Read-out in assay [6]: catalase (CAT), CAT (gene 847)
In words: LTEA_HepaRG_CAT: Life Technologies and Expression Analysis (LTEA) Assay for catalase (CAT) using HepaRG (AID 2283452).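 On AC50: TaqMan qRT-PCR signal normalized to ACTB GAPDH and POLR2A housekeeping genes.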 To be noted: mRNA level, 48 h; actives raise or lower the signal. A digest of the protocol: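 Differentiated HepaRG cells in serum-free induction medium were dosed 48 h in duplicate, eight half-log concentrations from 100 uM in 0.5% DMSO. Transcript measured by TaqMan qRT-PCR, normalised to ACTB/GAPDH/POLR2A, fitted bidirectionally against DMSO.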

Read-out in assay [7]: flavin-containing dimethylaniline monooxygenases 3 (FMO3), FMO3 (gene 2328)
In words: LTEA_HepaRG_FMO3: Life Technologies and Expression Analysis (LTEA) Assay for flavin-containing dimethylaniline monooxygenases 3 (FMO3) using HepaRG (AID 2283453). To be noted: mRNA level, 48 h; actives raise or lower the signal. The gist of the method: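 Differentiated HepaRG cells in serum-free induction medium, exposed 48 h in duplicate to 8 half-log concentrations up to 100 uM in 0.5% DMSO. FMO3 mRNA by qRT-PCR, normalized to ACTB, GAPDH, POLR2A; bidirectional fit vs DMSO.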

Read-out in assay [8]: Cytochrome P450 (CYP1A1), CYP1A1 (gene 1543)
In words: LTEA_HepaRG_CYP1A1: Life Technologies and Expression Analysis (LTEA) Assay for Cytochrome P450 (CYP1A1) using HepaRG (AID 2283454). As to conditions: mRNA level, 48 h; actives raise or lower the signal. A digest of the protocol:
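HepaRG, 48 h post-plating switched to serum-free induction medium; 8-pt conc-response (top 100 uM, half-log, 0.5% DMSO), duplicates, 48 h. Lysis in RLT, TaqMan qRT-PCR for CYP1A1; gain or loss vs DMSO.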

A short description of assay [9]: CEETOX_H295R_PROG: CeeTox H295R High-throughput Steroidogenesis Assay for Progesterone (PROG) (AID 2283442).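 On AC50: human H295R adrenal cells primed with 10 µM forskolin before dosing; progesterone secreted into medium by H295R cells measured by HPLC-MS/MS.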 As to conditions: actives raise or lower the signal. The gist of the method:
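Steps: seed H295R cells and let them adhere overnight; prime 48 h with 10 uM forskolin; dose with compound in DMSO at 0.1% final for 48 h; extract medium steroids with MTBE; measure progesterone by LC-MS/MS. MTT viability was run in the same wells.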

Assay [10] is described as follows: CEETOX_H295R_ESTRONE: CeeTox H295R High-throughput Steroidogenesis Assay for Estrone (AID 2283441).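 Further: estrone secreted into medium measured by LC-MS/MS after dansyl derivatization.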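 On AC50: human adrenal H295R cells prestimulated with forskolin for two days.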 As to conditions: actives raise or lower the signal. A digest of the protocol:
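H295R cells prestimulated 48 h with 10 uM forskolin, then exposed 48 h to chemicals in 0.1% DMSO final; estrone in medium extracted with MTBE, dansyl-derivatized, quantified by HPLC-MS/MS; bidirectional fitting versus DMSO, viability by MTT.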

SMILES strings stand for the structures. Active and inactive are the calls of the source. How the source made its calls: active means hit-call score of the fitted dose curve at least 0.9, where 1 is the maximum; inactive means score below 0.9.

Sequence of Fatty acid synthase (Homo sapiens) (P49327 whole entry, looked up): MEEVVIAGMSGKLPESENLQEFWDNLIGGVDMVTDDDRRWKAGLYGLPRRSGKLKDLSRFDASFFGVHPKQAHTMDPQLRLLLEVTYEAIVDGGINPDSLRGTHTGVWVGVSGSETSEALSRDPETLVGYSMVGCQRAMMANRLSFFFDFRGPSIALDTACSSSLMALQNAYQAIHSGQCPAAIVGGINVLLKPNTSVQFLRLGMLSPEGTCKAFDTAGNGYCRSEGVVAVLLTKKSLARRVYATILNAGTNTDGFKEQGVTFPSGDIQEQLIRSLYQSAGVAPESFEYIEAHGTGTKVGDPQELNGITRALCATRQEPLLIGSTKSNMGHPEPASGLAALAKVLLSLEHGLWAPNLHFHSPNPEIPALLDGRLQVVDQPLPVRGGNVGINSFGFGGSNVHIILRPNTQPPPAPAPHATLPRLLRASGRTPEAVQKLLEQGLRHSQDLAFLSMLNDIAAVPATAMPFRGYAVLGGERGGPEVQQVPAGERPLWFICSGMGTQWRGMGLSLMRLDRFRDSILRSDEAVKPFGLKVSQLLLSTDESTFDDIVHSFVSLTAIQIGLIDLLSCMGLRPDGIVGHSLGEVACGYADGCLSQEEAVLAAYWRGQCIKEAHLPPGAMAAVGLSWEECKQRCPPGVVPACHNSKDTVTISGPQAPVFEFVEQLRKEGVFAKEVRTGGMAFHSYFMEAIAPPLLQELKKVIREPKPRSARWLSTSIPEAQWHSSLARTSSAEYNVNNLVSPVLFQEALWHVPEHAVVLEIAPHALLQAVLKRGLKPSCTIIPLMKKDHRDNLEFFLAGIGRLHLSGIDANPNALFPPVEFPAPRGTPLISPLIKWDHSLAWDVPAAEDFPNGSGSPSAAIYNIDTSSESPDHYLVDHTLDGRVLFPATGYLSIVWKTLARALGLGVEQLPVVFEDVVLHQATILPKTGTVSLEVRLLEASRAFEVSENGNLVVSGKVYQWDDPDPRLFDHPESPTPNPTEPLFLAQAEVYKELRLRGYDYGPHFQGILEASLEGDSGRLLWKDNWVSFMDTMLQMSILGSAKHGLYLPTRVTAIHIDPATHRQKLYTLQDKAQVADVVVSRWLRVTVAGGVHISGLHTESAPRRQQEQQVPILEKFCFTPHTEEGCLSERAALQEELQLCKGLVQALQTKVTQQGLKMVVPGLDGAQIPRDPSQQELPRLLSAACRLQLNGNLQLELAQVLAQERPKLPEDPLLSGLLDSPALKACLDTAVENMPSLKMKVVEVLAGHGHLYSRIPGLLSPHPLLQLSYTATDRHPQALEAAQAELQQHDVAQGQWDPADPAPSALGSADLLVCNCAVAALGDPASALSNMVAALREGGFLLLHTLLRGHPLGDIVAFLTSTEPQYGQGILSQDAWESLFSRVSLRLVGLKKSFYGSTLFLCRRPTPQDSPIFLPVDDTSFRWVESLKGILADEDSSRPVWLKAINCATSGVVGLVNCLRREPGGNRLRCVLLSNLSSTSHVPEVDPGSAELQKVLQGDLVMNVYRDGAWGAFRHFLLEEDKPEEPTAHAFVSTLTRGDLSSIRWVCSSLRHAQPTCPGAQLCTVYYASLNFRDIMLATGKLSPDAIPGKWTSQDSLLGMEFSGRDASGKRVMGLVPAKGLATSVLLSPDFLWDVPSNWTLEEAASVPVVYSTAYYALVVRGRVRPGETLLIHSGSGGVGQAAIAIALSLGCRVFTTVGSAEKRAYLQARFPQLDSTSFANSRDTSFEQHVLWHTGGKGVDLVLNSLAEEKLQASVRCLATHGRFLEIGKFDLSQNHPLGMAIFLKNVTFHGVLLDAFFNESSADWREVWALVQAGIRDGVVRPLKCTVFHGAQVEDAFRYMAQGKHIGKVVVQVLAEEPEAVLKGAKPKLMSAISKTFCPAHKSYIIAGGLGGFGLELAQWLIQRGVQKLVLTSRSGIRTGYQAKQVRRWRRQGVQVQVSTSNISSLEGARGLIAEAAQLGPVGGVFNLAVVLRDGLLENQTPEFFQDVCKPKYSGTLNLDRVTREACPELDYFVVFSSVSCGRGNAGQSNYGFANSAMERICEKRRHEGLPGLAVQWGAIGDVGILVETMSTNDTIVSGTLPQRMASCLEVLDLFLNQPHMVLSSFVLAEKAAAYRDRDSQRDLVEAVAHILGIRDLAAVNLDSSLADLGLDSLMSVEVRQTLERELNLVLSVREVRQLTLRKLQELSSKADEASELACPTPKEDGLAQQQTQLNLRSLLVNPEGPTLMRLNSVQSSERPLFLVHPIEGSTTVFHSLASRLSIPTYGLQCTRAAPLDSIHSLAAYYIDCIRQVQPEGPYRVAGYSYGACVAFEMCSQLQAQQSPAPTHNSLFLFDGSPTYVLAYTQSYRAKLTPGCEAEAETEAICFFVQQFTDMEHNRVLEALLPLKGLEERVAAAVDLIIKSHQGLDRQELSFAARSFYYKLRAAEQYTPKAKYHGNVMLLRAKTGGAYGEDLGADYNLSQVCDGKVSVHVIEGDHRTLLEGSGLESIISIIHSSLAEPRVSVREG

With `CN(C[C@@H](CC[N+]12CCC(C3CCCCC3)(CC1)CC2)c1ccc(Cl)c(Cl)c1)C(=O)c1cc(C(F)(F)F)cc(C(F)(F)F)c1`, the concentration at half-maximal activity (AC50) is 93.8 µM (active) in assay [1]; 13 µM (active) in assay [2]; 28.9 µM (active) in assay [5]; 17.5 µM (active) in assay [6]; 50 µM (active) in assay [7]; 14.9 µM (active) in assay [8]. In addition, the call in assay [3] and in assay [4] was inactive.

With `Oc1ccc2ccccc2c1`, the call in [9], in assay [1], in [2], in assay [3], in [4] and in [6] was inactive. The call in [7] was inactive. The AC50 in assay [8] was 66.8 µM (active).

Regarding `CCCCOC(=O)c1ccc(O)cc1`, the AC50 in [9] was 3.6 µM (active). Besides, the call in assay [1], in assay [2], in [4], in [6], in assay [7] and in assay [8] was inactive.

Regarding `CN1C(=O)N(c2ccccc2Br)Cc2cnc(Nc3ccc4c(c3)OCC(CO)O4)nc21` (configuration not stated), the concentration at half-maximal activity (AC50) is 0.326 µM (active) in [10]; 0.661 µM (active) in assay [9]; 90.4 µM (active) in assay [1]; 78.3 µM (active) in assay [2]; 67.2 µM (active) in assay [6]; 44.8 µM (active) in assay [7]. Moreover, in assay [8], the concentration at half-maximal activity (AC50) is 12.1 µM (active). Moreover, the result in assay [3] and in assay [4] was inactive.

Consider `CN1C(=O)CC[C@H]1c1cccnc1`, for which the compound was called inactive in assay [1], in [2], in assay [3], in [4], in assay [5] and in [6]. The call in [7] was inactive. In assay [8], the half-maximal activity concentration (AC50) was 76.9 µM (active).

With `Cc1oc2c(NC(=O)c3c(Cl)cccc3Cl)cccc2c1C(C)(C)O`, the result in assay [9], in [1] and in assay [4] was inactive. Besides, the AC50 in assay [2] was 31.2 µM (active); in assay [6] it was 29.3 µM (active); in assay [7] it was 37.2 µM (active); in assay [8] it was 8.74 µM (active).

As for `O=C1c2ccccc2C(=O)N1CCc1noc(-c2ccc(CN3CCCCCC3)s2)n1`, the outcome in assay [9], in assay [1], in [2], in assay [3], in assay [4] and in assay [6] was inactive. Moreover, in assay [7], the result was inactive. The AC50 in [8] was 8.04 µM (active).

Turning to `CCCCCCCCCCCCO`, the outcome in assay [1], in [2], in [3], in assay [4], in [5] and in [6] was inactive. Also, the compound was called inactive in assay [7] and in [8].

`CCCCCCCCCCCC[N+](C)(C)C`: the result in [9] and in [3] was inactive. The concentration at half-maximal activity (AC50) in [1] is 82.5 µM (active); in [2] it was 80.9 µM (active); in assay [4] it was 82 µM (active); in [5] it was 82.7 µM (active); in assay [6], 75.4 µM (active); in assay [7] it was 79.3 µM (active). Besides, the AC50 in assay [8] is 67.8 µM (active).

With `Cc1ccc2oc(CN(Cc3ccccc3)C(=O)Nc3c(F)cc(F)cc3F)c(-c3ccc(Cl)cc3)c2c1`, the compound was classed as inactive in [10], in assay [1], in assay [2], in assay [3], in assay [4] and in [5]. Moreover, the AC50 in assay [9] is 0.505 µM (active); in [6] it was 8.81 µM (active); in [7], 59.5 µM (active); in assay [8], 22 µM (active).

Take `CCCCCCCCOC(=O)c1cc(O)c(O)c(O)c1`: the compound was called inactive in assay [10], in [1], in assay [2], in assay [3], in assay [4] and in assay [5]. Moreover, the result in assay [6] and in assay [7] was inactive. Further, the concentration at half-maximal activity (AC50) in assay [9] was 2.44 µM (active); in [8], 50 µM (active).

On to `O=C(Nc1ccc(Cl)cc1)Nc1ccc(Cl)c(Cl)c1`, for which the result in assay [10] and in assay [4] was inactive. Besides, the concentration at half-maximal activity (AC50) in [9] was 0.318 µM (active); in assay [1], 23.1 µM (active); in [2], 17.5 µM (active); in [6], 16.6 µM (active); in [7], 22.9 µM (active); in [8], 27.7 µM (active).

With `CC(C)(C)c1cc(/C=C2\SC(N)=NC2=O)cc(C(C)(C)C)c1O`, the call in [10], in [1], in assay [3] and in assay [8] was inactive. Moreover, the AC50 is 0.897 µM (active) in [9]; 12.2 µM (active) in assay [2]; 22.2 µM (active) in assay [4]; 16.5 µM (active) in [6]; 23.9 µM (active) in assay [7].

Turning to `CN(C)c1ccc(C(=C2C=CC(=[N+](C)C)C=C2)c2ccc(N(C)C)cc2)cc1`, the result in assay [1], in [3] and in assay [4] was inactive. The AC50 is 3.9 µM (active) in [2]; 37.1 µM (active) in assay [5]; 3.73 µM (active) in [6]; 4.03 µM (active) in assay [7]; 7.18 µM (active) in assay [8].

On to `CC[C@@H]1C[C@H](N(Cc2cc(C(F)(F)F)cc(C(F)(F)F)c2)C(C)=O)c2cc(C(F)(F)F)ccc2N1C(=O)OC(C)C`, for which the call in [1], in assay [2], in [3], in assay [4], in [5] and in assay [6] was inactive. The outcome in [7] was inactive. Besides, in [8], the AC50 was 16.7 µM (active).

As for `Cc1cc(F)ccc1-c1cc(N2CC[C@@H](O)[C@H]2CO)ncc1N(C)C(=O)C(C)(C)c1cc(C(F)(F)F)cc(C(F)(F)F)c1`, the half-maximal activity concentration (AC50) in assay [1] is 71.7 µM (active); in assay [4] it was 12.3 µM (active); in [6], 11.7 µM (active); in [7], 21.9 µM (active); in assay [8], 70.6 µM (active). The result in assay [2], in [3] and in assay [5] was inactive.

With `COc1cccc([C@H](O)C2CCN(CCc3ccc(F)cc3)CC2)c1OC`, the compound was classed as inactive in assay [10], in assay [1], in assay [2], in assay [3], in [4] and in assay [6]. For the same compound, the result in assay [7] was inactive. Besides, the AC50 in [9] is 0.405 µM (active); in assay [8], 54.5 µM (active).

What is called AC50 is the concentration giving half of the maximal activity seen.

(Values after PubChem BioAssay (EPA / NIEHS).)
